From ChEMBL document CHEMBL3988442, “University of Dundee, Small-Polar-MMV Screening Library” (2021)
For some of these results: Potency and affinity values are given separately.

Tests used:
Parameters in all cases: scale not given: direction of the effect not stated beside the values
[1] = target: Protein translocase subunit SecA (Escherichia coli (strain K12)) (UniProt P10408); experiment: Assay to Identify E. coli SecA ATPase Inhibitors; assay type: functional; details: 30 µM
[2] = target: T1, Ubiquitin-activating enzyme e1, putative (Leishmania donovani (strain BPK282A1)) (UniProt E9BSI1); experiment: Leishmania donovani Ubiquitin Activating Enzyme (LdE1); assay type: functional; details: 30 µM
T1 sequence (whole entry): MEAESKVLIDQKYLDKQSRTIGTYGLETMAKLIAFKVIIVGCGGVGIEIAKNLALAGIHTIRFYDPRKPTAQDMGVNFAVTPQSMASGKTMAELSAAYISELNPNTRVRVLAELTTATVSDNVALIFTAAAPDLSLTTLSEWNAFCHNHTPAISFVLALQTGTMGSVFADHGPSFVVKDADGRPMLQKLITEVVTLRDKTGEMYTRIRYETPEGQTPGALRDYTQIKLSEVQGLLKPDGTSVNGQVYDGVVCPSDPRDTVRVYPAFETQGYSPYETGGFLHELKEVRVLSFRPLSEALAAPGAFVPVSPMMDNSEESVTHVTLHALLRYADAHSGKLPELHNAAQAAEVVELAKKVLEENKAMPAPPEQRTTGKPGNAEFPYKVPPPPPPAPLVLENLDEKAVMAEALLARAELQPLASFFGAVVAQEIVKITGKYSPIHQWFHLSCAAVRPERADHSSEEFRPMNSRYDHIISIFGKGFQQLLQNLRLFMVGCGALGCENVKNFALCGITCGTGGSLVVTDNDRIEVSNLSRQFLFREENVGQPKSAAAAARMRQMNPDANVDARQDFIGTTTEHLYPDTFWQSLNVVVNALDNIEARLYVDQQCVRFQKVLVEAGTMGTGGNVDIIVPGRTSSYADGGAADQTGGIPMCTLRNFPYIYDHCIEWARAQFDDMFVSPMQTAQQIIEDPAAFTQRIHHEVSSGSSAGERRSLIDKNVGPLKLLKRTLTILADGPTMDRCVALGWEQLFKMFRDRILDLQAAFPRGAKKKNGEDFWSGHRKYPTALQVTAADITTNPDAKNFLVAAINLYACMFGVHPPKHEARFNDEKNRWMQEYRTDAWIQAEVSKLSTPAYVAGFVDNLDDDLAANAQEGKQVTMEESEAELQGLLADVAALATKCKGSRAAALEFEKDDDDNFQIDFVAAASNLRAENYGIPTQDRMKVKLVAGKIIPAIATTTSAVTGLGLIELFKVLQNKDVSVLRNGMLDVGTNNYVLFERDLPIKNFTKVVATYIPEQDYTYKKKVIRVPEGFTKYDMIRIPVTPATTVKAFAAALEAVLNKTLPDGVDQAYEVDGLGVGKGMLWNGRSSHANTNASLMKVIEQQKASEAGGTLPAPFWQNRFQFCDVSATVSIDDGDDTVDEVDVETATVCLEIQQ

[3] = target: AMP-activated protein kinase, AMPK (Homo sapiens) (UniProt P54646+O43741+P54619+Q9UGJ0+Q9Y478+Q13131+Q9UGI9); experiment: AMP-dependent Kinase enzyme assay. An in vitro enzyme assay that detects ADP turnover that is directly proportional to AMPK activity. This uses naive AMPK that is activated during the assay with MK-8722; assay type: functional; details: 30 µM
[4] = target: Sialic acid-binding Ig-like lectin 9 (Homo sapiens) (UniProt Q9Y336); experiment: Hs-Siglec9 ALPHAscreen SOP 20170721; details: 10 µM
[5] = tested on: Trypanosoma cruzi; experiment: Trypanosoma cruzi phosphomannomutase and mannose-1-phosphate guanylyltransferase assay; assay type: functional; details: 10 µM
[6] = target: T2, Arginase-2, mitochondrial (Homo sapiens) (UniProt P78540); experiment: in vitro enzyme assay to detect the production of urea directly proportional to the activity of Arginase II; assay type: functional; details: 33.3 µM; note: in the data most compounds retested in dose-response had high values
T2 sequence (whole entry): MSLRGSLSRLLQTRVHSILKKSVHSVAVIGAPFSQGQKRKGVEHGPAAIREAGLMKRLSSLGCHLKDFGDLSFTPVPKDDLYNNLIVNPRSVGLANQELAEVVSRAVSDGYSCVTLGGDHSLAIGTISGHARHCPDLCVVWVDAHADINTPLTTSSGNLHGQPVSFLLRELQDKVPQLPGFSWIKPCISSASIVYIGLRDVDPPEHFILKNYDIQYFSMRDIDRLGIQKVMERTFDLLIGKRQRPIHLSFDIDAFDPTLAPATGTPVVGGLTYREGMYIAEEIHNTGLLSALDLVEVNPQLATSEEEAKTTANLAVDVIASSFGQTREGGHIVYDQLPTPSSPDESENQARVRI

[7] = target: T3, Proteasome subunit beta (Trypanosoma cruzi) (UniProt O96673); experiment: Trypanosoma cruzi proteasome chymotrypsin-like activity (TcProtChymo) assay.; note: in the data most compounds retested in dose-response had high values; assay type: functional; details: 9.37 µM
T3 sequence (whole entry): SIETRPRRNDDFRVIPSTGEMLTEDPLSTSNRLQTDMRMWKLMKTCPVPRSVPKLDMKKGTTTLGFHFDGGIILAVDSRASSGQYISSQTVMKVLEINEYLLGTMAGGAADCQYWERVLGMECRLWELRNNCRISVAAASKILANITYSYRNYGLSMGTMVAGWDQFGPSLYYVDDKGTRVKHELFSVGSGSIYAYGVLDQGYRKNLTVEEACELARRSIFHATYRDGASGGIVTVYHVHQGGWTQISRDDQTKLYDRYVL

[8] = species on record: Homo sapiens; experiment: To identify inhibition of the IFN signalling (Jak-Stat) pathway via expression of an eGFP reporter gene under the control of an IFN-stimulated response element (ISRE) containing MxA promoter.; assay type: functional; details: 30 µM
[9] = target: T4, Tyrosyl-tRNA synthetase, putative (Trypanosoma cruzi (strain CL Brener)) (UniProt Q4DSP6); experiment: Trypanosoma cruzi tyrosyl tRNA synthetase (TcYRS) _High Tyrosine SOP; assay type: functional; details: 30 µM; note: in the data most compounds retested in dose-response had high values
T4 sequence (whole entry): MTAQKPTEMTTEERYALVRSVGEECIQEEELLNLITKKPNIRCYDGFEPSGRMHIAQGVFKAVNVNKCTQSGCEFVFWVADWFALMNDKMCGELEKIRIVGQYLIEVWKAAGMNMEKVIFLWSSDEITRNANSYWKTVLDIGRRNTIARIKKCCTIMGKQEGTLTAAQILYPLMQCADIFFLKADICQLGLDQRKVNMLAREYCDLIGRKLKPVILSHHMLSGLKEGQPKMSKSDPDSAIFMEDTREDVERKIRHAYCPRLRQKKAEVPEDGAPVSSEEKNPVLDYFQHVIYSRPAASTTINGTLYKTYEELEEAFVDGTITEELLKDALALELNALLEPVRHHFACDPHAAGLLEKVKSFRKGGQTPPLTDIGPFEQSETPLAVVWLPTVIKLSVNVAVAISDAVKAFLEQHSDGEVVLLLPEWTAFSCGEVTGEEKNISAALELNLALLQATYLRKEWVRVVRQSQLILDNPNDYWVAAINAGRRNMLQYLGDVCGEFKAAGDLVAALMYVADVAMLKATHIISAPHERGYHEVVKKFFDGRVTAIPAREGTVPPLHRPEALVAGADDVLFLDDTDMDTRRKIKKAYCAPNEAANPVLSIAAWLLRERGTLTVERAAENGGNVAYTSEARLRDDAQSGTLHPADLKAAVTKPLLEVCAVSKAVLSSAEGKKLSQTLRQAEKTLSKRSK

[10] = target: T4, Tyrosyl-tRNA synthetase, putative (Trypanosoma cruzi (strain CL Brener)); experiment: Trypanosoma cruzi tyrosyl tRNA synthetase (TcYRS) SOP; assay type: functional; details: 30 µM
[11] = target: Chromo domain-containing protein 1 (Saccharomyces cerevisiae (strain ATCC 204508 / S288c) (Baker's yeast)) (UniProt P32657); experiment: ScCHD-1 Enzyme Inhibition Assay; assay type: functional; details: 30 µM; note: in the data most compounds retested in dose-response had high values
Sequence of Chromo domain-containing protein 1 (Saccharomyces cerevisiae (strain ATCC 204508 / S288c) (Baker's yeast)) (P32657 whole entry, the tested form may be a part): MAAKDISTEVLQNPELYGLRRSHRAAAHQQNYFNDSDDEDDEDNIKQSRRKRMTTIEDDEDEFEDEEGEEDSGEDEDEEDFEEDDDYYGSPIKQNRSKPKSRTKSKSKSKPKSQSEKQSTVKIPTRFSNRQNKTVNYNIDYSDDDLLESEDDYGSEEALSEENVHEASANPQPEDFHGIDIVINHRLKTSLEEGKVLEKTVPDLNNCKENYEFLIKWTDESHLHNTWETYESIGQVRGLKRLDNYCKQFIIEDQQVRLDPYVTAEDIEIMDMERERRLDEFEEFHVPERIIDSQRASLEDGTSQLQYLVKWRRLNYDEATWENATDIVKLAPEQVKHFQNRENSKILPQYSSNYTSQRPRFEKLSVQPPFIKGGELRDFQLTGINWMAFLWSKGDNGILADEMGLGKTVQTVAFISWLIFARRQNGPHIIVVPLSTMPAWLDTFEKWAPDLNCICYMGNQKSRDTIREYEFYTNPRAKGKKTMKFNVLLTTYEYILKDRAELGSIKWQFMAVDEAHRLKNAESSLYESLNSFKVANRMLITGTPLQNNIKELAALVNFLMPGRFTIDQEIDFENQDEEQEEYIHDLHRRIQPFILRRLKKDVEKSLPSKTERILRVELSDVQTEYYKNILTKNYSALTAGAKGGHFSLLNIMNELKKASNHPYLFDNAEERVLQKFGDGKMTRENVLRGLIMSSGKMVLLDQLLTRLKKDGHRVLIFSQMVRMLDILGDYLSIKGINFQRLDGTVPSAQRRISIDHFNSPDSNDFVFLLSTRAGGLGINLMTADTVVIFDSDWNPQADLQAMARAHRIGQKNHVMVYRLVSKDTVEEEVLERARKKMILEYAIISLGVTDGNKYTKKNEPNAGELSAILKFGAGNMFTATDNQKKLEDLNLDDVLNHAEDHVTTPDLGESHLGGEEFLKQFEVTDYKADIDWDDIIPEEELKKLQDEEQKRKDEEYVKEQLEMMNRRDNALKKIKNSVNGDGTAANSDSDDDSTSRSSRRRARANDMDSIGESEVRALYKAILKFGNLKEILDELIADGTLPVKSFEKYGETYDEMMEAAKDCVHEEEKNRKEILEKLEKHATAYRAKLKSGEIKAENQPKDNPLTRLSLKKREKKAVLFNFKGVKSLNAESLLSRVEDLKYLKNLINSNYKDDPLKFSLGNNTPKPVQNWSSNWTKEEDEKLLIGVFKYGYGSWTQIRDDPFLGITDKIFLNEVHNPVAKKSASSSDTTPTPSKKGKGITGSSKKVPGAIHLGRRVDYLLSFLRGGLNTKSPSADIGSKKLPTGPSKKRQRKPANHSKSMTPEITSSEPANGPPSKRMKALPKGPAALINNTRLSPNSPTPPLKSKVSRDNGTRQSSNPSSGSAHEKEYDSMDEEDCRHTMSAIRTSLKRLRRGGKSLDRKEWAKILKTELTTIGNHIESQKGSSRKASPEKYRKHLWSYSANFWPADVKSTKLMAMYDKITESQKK

Sequence of Sialic acid-binding Ig-like lectin 9 (Homo sapiens) (Q9Y336 whole entry): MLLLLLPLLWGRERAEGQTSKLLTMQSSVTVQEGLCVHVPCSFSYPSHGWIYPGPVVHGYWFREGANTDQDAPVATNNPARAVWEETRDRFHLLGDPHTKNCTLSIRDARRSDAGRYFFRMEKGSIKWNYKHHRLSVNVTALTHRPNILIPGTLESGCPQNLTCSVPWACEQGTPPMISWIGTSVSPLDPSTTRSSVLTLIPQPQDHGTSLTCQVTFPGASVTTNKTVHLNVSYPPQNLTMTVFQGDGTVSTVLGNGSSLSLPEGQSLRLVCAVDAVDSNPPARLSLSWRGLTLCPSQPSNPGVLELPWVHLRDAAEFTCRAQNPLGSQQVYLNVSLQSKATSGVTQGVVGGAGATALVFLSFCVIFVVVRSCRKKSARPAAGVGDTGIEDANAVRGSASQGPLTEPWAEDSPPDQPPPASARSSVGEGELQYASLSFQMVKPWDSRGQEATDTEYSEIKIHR
Sequence of Protein translocase subunit SecA (Escherichia coli (strain K12)) (P10408 whole entry): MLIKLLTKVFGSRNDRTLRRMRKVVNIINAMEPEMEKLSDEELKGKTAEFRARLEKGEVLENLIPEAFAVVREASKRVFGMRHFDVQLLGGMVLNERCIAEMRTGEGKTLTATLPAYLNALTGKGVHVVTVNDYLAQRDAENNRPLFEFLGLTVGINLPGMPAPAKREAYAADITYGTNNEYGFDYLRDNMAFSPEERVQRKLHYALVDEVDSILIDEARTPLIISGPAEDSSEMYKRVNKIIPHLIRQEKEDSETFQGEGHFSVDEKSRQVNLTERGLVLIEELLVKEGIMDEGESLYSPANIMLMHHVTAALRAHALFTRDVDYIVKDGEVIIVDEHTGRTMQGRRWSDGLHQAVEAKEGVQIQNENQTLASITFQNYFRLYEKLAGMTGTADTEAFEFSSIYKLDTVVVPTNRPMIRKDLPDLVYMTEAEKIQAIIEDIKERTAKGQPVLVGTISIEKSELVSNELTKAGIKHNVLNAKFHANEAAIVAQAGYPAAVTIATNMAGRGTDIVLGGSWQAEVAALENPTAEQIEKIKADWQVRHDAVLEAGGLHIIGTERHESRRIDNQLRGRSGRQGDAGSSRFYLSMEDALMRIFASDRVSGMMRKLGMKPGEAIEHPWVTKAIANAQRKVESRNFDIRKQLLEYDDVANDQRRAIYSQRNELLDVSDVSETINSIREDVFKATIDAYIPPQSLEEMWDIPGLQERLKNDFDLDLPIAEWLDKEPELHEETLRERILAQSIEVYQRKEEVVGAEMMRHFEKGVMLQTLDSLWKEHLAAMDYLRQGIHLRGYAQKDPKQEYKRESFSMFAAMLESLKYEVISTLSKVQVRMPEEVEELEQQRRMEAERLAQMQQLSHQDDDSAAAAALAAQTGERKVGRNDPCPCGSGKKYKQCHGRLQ

Compound | Percent Effect [1] | Percent Effect [2] | Percent Effect [3] | Percent Effect [4] | Percent Effect [5] | Percent Effect [6] | Percent Effect [7] | Percent Effect [8] | Percent Effect [9] | Percent Effect [10] | Percent Effect [11]
Cn1ccnc1CNC(=O)N(CCCO)C1CCCc2ccccc21 (stereo not given) | -2.21% | 5.26% | -1.41% | -4.25% | 2.43% | -3.55% | -3.36% | 8.36% | 2.13% | 10.4% | -9.5%
Cc1cnn(CC(C)NCc2ccc(-n3cccn3)cc2)c1 (stereo not given) | -1.91% | 1.27% | 2.55% | -4.21% | -3.18% | 0.645% | -0.858% | -0.795% | 0% | -12.7% | -18.2%
CC(NC(=O)CCCOc1ccccc1)c1nnc2n1CCCCC2 (stereo not given) | -4.14% | 13.5% | -5.88% | -2.77% | 0.0943% | -5.21% | 11.3% | 16.3% | 5.42% | 13.6% | -4.16%
COc1ccccc1CN1CC[C@H]2C[C@@H](C(=O)N3CCCC3)O[C@H]2C1 | 2.23% | 13% | 4.84% | -5.31% | -7.99% | 4.52% | 8.88% | 6% | 6.35% | 14.1% | -7.87%
COCCCN1CCCN(C(C)c2nc(C3CC3)no2)CC1 (stereo not given) | -1.91% | 8.11% | -3.11% | 15.8% | 4.74% | -13.5% | 6.46% | -3.07% | 4.95% | 15.8% | -1.39%
Fc1cccc(-c2nc(CN3CCOC(Cn4cncn4)C3)co2)c1 (stereo not given) | -1.25% | 0% | 1.03% | 1.46% | 8.97% | -1.14% | 4.67% | -3.37% | 0.493% | 3.8% | -3.88%
Cc1ccc(C2COCCN2C(=O)c2ccc(N(C)C)cc2)o1 (stereo not given) | -1.88% | 10.7% | -8.36% | 13.4% | 3.02% | 13.5% | 15.9% | 19.2% | 2.73% | 18.5% | -4.41%
Cc1ccc(-c2cn[nH]c2C2CCCN(c3nccc(N)n3)C2)cc1 (stereo not given) | -2.69% | 20.8% | 46.7% | 15.4% | 5.15% | -1.77% | 25.6% | 37.1% | 7.37% | 20.5% | 3.03%
Cc1cnn(C2CCCN(C(=O)c3cn4cccnc4n3)C2)c1 (stereo not given) | -4.17% | 8.11% | -11.5% | 17.1% | 1.04% | -6.01% | 1.62% | 7.34% | 7.39% | 16.1% | -12.7%
Cc1ncsc1C(=O)NC1CCN(Cc2ccc(C#N)cc2)CC1 | -4.4% | 18.2% | 0.609% | 12.4% | 1.12% | -2.49% | 5.74% | 32.5% | 3.88% | 12.2% | -7.46%
CC(C)Oc1ncccc1CNC(=O)C1CCCN(C(=O)C2CC2)C1 (stereo not given) | -5.21% | 5.26% | -7.89% | -1.61% | -4.89% | 0% | 7.52% | 24.1% | 2.45% | 7.32% | -4.9%
Cn1cc(Br)c(=O)c(NS(=O)(=O)c2cc(F)ccc2Cl)c1 | -3.11% | 2.7% | -8.02% | 5.84% | 9.07% | -2.38% | 13.3% | 6.19% | 0.529% | -2.44% | -0.642%
CCn1nccc1CNC(=O)C1CCCC1 | 0.221% | 10.4% | 2.62% | 4.33% | -7.38% | 1.38% | 9.65% | -1.06% | 5.38% | 16.1% | -0.569%
O=C(NCc1nnc2n1CCC2)N(Cc1ccco1)C1CC1 | -0.0964% | 8.11% | -2.14% | 3.8% | -2.12% | -2.86% | 20.3% | 14.6% | 3.7% | 12.2% | -2.31%
CN(C)Cc1cnc2n1CCN(Cc1ccsc1)CC2 | -2.78% | 13.7% | -4.83% | 6.79% | 2.98% | 1.2% | 13.4% | 6.89% | 8.33% | 11.1% | -0.604%
CCc1nc(CN2CCN(C(=O)COCc3ccccc3)CC2)no1 | -6.48% | 8.11% | -6.87% | 35% | 4.4% | 25.1% | 10.7% | -6.99% | 2.15% | 8.64% | -11.6%
Cn1ccnc1C(NCc1csc(Br)c1)c1ccccc1 (stereo not given) | -4.88% | 21.6% | 3.42% | 17.4% | 4.92% | 1.66% | 13.8% | 12.7% | 12.9% | 30.5% | -7.11%
FC(F)(F)Cc1noc(CN2CCCC2c2noc(C3CC3)n2)n1 (stereo not given) | -1.65% | 13.5% | -5.95% | 4.29% | 4.06% | -10.8% | 5.59% | 7.37% | 7.39% | 23.5% | -9.28%
O=C(c1cscn1)N1C[C@@H]2[C@@H](C1)OCC(=O)N2CC1CCCC1 | -1.51% | -54.5% | 1.15% | 6.36% | -5.01% | -8.28% | 16.5% | 0.71% | -87.1% | -147% | -3.29%
Cc1nc(C)n(CC2CCCN(CCC(=O)N3CCCCC3)C2)n1 (stereo not given) | -1.52% | -2.6% | 7.57% | -4.47% | -4.21% | 5.26% | -0.566% | 20.7% | 0% | 0% | 4.58%
